“And” between values parts separate entries of the source, which are not always exact repeats. Equal entries are not always repeated. This is part of a sample that, as a whole, favours compounds with a hit. Of some 83,000 tested, about 20% had one in any assay.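 Testing used 96-well plates and a 48-hour single-concentration exposure. Example: -40 means 40% of the starting cells died.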 Unmarked numbers belong to inactive results. The source made the active and inactive calls. The calls were made as follows: active = growth percent below 10; inactive = the rest. Where a SMILES comes first, the peptide text is derived from it. The star is where a group is joined. Trt = c1ccc(C(c2ccccc2)(c2ccccc2)*)cc1; Cbz = O=C(OCc1ccccc1)*

Experiment in all cases: NCI-60 one-dose screen, 48 h (100 = growth as untreated, 0 = no growth, -100 = all killed)
Holding throughout (conditions): 10 µM unless noted

Test [1] concerns SK-MEL-2 melanoma.
For test [2], the system named is EKVX NSCLC.
In test [3] the test system is SN12C renal.
Test [4] deals with TK-10 renal.
In test [5] the test system is ACHN renal.
For test [6], the system named is CAKI-1 renal.
The test system of test [7] is A498 renal.
The test system of test [8] is CCRF-CEM leukemia.
Test [9] relates to MOLT-4 leukemia.
The subject of test [10] is RPMI-8226 leukemia.
The subject of test [11] is OVCAR-5 ovarian.
The test system of test [12] is OVCAR-4 ovarian.
Test [13] deals with SK-OV-3 ovarian.
Test [14] concerns IGROV1 ovarian.
For test [15], the system named is OVCAR-3 ovarian.
Test [16] deals with NCI/ADR-RES ovarian.
Test [17] has as its system OVCAR-8 ovarian.
Test [18] relates to SR leukemia.
The test system of test [19] is HS 578T breast.
In test [20] the test system is UO-31 renal.

Take `Cc1ccc(C(=Nc2ccccc2)N=P(c2ccccc2)(c2ccccc2)c2ccccc2)cc1`: the growth in test [1] was -51.8% (active); in test [2], -16.8% (active); in test [3] it was -10.1% (active); in test [4], -23.4% (active); in test [5] it was 2.97% (active); in test [6], -32.1% (active). For the same compound, the growth was -56.7% (active) in [7]; -30.2% (active) in test [8]; 1.64% (active) in [9]; -38.6% (active) in test [10]; -5.4% (active) in [11]; 29% in test [12]. In addition, the growth is -66.3% (active) in test [13], -68.5% (active) in test [14], -37.4% (active) in test [15] and -10.4% (active) in test [16].
As for `CN(C)CCOc1ccc2c(c1)C(=O)/C(=C\c1ncc([N+](=O)[O-])n1C)C2`, the growth in [1] was -72.5% (active); in test [2] it was -18.9% (active); in [3] it was 0.0262% (active); in test [4], -9.94% (active); in test [5], -31.9% (active); in [6], -19.2% (active). The growth is -88% (active) in test [7]; -61.1% (active) in test [8]; 9.88% (active) in test [10]; 1.01% (active) in test [17]; -49.1% (active) in test [12]; -42.6% (active) in test [13]. Besides, the growth is -47.7% (active) in test [14], -59% (active) in test [15] and -1.71% (active) in [16].
For the compound `COC(=O)C(CSC(c1ccccc1)(c1ccccc1)c1ccccc1)NC(=O)C(CC(N)=O)NC(=O)OCc1ccccc1` (stereo not drawn) (Cbz-Asn-Cys(Trt)-OMe; configuration not given here), the growth is -23% (active) in [1]; 36.6% in test [2]; 29.2% in test [3]; 48.4% in [4]; 28.3% in [5]; 44.3% in test [6]. For the same compound, the growth is 21.1% in test [7]; 40.3% in test [8]; 3.12% (active) in test [9]; -43.7% (active) in test [18]; 2.8% (active) in [10]; 13.1% in test [17]. For the same compound, the growth was 67% in test [11]; 39.5% in test [12]; 14.2% in [13]; 48.6% in test [14]; -5.78% (active) in test [15]; -20.4% (active) in test [19]. Further, the growth in test [16] was 63.2%.
For the compound `O=Nc1ccccc1N=O`, the growth in test [1] is 90.2%; in test [2], 88.7%; in test [3], 71.6%; in test [4], 115%; in test [5], 84.5%; in [6], 81.1%. In addition, the growth in test [7] is 110%; in test [8], 97.5%; in test [9], 99.9%; in [18] it was 63.8%; in test [10], 86.7%; in test [17], 89.4%. The growth in test [11] is 105%; in test [12] it was 88.9%; in [13], 116%; in test [14] it was 91.1%; in test [15] it was 118%; in test [16] it was 81.2%.
With `CC1SC(=S)N(c2ccc(Cl)cc2)C1=O` (stereo not drawn), the growth is 98.2% in [1]; 87.8% and 89.7% in [2]; 93% and 85.6% in test [3]; 78.9% and 73.9% in test [20]; 86.8% and 73.4% in test [5]; 109% and 82.2% in test [6]. For the same compound, the growth in test [7] is 143% and 122%; in test [8] it was 113% and 94.8%; in [9] it was 83.6% and 86.9%; in test [10], 94.8% and 79.6%; in [17], 101%; in [11], 91.3% and 89.6%. Moreover, the growth in [12] is 97.5% and 91.3%; in [13] it was 117% and 99.4%; in [14], 128% and 92.5%; in test [15] it was 93.3% and 97.7%; in test [19], 161% and 132%; in test [16], 103%.
`CCC(=O)Sc1ccccc1C(=O)Nc1ccc(Cl)cc1`: the growth is 133% in [1]; 29.5% in test [2]; 49.5% in test [3]; 61.6% in [20]; 73.2% in test [5]; 31.9% in test [6]. Moreover, the growth in [7] is 36.8%; in test [8] it was 27.1%; in test [9], 30.9%; in test [18], 26.3%; in test [10] it was 35%; in test [17], 78.8%. The growth was 110% in test [11]; 44.5% in test [12]; 87.3% in test [13]; 71.2% in test [14]; 39.9% in test [15]; 52.6% in test [16].
For `O=C1OCc2cccc3cccc1c23`, the growth in [1] was 123%; in [3], 101%; in test [20], 77%; in [4], 101%; in [5] it was 95.7%; in [6], 102%. Also, the growth in test [7] was 83.5%; in test [8], 94.5%; in [9], 92.6%; in test [18] it was 93.1%; in test [10], 100%; in test [17], 101%. Besides, the growth in [11] is 108%; in [12], 97.1%; in test [13], 112%; in test [14], 102%; in test [15] it was 110%; in [19], 102%. In addition, the growth in test [16] was 108%.

The values are drawn from PubChem BioAssay (NCI).
